# High-throughput results: PubChem, National Center for Advancing Translational Sciences (NCATS)
# The list is not random: actives were taken first. Their share in the collection is about 9.5%.
# ALDH1A1 inh: blocks purified human ALDH1A1 activity; Purified ALDH1A1, NADH fluorescence, propionaldehyde substrate; Potency, µM (doses to about 75.3 µM), for the others: at the top dose activity, negative = inhibition, actives largely listed as inhibitors; P00352; 7.3% of 220,000 active; AID 1030; active means well fitted inhibition curve with a large enough effect, not every such curve was filed as active; inconclusive means small, poorly fitted or top-dose-only effect, or another doubt; inactive means no such curve, though single readings can be large or run the other way;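 further: plate controls were no enzyme wells and a reference inhibitor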
# HPGD block: inhibitors of human 15-hydroxyprostaglandin dehydrogenase (HPGD) | purified HPGD, NADH fluorescence kinetic, PGE2 substrate | Potency, µM, for the others: at the highest dose activity change, negative = inhibition, hits mostly inhibitors | 4.3% of 150,000 active | P15428; active means well fitted inhibition curve with a large enough effect, not every such curve was filed as active; inconclusive means small, poorly fitted or top-dose-only effect, or another doubt; inactive means no such curve, though single readings can be large or run the other way
# Target sequence (P15428 whole entry, looked up): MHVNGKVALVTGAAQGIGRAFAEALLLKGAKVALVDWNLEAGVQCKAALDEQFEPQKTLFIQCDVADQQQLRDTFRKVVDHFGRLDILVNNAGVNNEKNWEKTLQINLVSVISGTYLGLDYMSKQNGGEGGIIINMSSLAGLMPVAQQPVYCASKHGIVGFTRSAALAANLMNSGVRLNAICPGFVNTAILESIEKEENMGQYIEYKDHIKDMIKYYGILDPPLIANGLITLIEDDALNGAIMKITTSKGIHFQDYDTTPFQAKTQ
#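 20 nM HPGD preincubated 15 min at room temperature with compound in 50 mM Tris-HCl pH 8, 0.01% Tween 20. Started with 1 mM NAD+ and 30 uM prostaglandin E2; NADH fluorescence (360/450 nm) read 5 times over 30-s intervals, last minus first.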
# Tau fibril ThT: tau fibrillization inhibition (ThT binding) | P10636 | Potency, µM (doses to about 57.4 µM), for inactives: top-dose activity, negative = inhibition, usual class: inhibitors | 2.1% of 270,000 active | AID 1460 | recombinant tau K18 P301L, heparin-induced fibrillization, ThT fluorescence; further: nearly all actives have a fitted effect of over 55% in size
# Target sequence (P10636 561-689 P618L limits assumed): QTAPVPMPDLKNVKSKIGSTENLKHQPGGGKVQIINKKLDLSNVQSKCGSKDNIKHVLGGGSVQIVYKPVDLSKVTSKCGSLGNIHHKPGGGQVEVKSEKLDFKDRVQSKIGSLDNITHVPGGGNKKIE
#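 Heparin-induced (20 uM) aggregation of recombinant human K18 P301L tau, 15 uM unlabeled with 0.24 uM labeled, pH 7 acetate buffer, 6 hr at 37 C with compound. Fibrils quantified by 30 uM ThT fluorescence after 1 hr ambient incubation.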
# Tau FP inhib: blocks human tau fibril formation measured by polarization. P10636. Potency, µM (highest dose often 57.7 µM), for the others: at the top dose activity, negative = inhibition, hits mostly inhibitors. K18 P301L tau heparin fibrillization, Alexa594 FP, 6 h. 0.39% of 280,000 active; further: nearly all actives have a fitted effect of over 55% in size
#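 Human K18 P301L fragment (15 uM unlabeled plus 0.24 uM Alexa 594-labeled) in 100 mM sodium acetate pH 7 with compound, aggregation induced by 20 uM heparin for 6 hr at 37 C. ThT (30 uM) added for 1 hr, then Alexa 594 FP read.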
# NPSR antag: blocks cAMP signaling of the human neuropeptide S receptor. CHO-NPSR cells, cAMP TR-FRET, antagonist mode. Potency, µM (top dose mostly 38.3 µM), for the others: at the top dose activity change, negative = inhibition, hits mostly inhibitors. 1% of 220,000 active; further: nearly all actives have a fitted effect of over 50% in size
# Target sequence (Q6W5P4 whole entry, looked up): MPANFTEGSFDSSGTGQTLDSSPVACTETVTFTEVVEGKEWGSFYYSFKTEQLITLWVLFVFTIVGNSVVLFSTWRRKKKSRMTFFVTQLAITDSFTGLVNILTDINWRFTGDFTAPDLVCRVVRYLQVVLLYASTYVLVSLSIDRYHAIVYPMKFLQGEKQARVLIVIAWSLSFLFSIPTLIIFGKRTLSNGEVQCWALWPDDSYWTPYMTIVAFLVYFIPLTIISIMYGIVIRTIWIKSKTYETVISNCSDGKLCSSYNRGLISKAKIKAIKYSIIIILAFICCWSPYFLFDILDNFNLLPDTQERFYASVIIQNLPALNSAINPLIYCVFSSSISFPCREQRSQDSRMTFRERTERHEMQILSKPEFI
# Tau fluor counter: counter-screen for tau fibril formation inhibitors | 0.93% of 280,000 active | tau K18 P301L (four-repeat tau fragment) Alexa594 fluorescence, heparin fibrillization | Potency, µM (series often up to 57.7 µM), for inactives: at the highest dose activity change, negative = decrease; further: nearly all actives have a fitted effect of over 55% in size
#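 Human K18 P301L tau (15 uM unlabeled plus 0.24 uM Alexa 594-labeled, final) in 100 mM sodium acetate pH 7 was mixed with compound and 20 uM heparin and incubated 6 hr at 37 C.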
# An asterisk follows results filed as active; ? = inconclusive; / = no result shown; [ ] = another dose, or the depositor's remark. Unless noted, the call rests on the fitted dose curve; in most records, active means well fitted curve in the direction sought with a large enough effect; inconclusive means small, poorly fitted or top-dose-only effect, or another doubt; inactive means no such curve, though single readings can be large; an effect the other way counts as inactive or inconclusive. Unless noted, on the % scale 0 is the no-effect control and ±100 the full control effect; potency means the concentration at half of the fitted maximal effect.
SMILES,ALDH1A1 inh,HPGD block,Tau fibril ThT,Tau FP inhib,NPSR antag,Tau fluor counter
N#CC1=C2SCN(C3CCCCC3)CN2C(=O)CC1c1ccc(F)cc1 (stereo not drawn),/,/,28.2µM*,?,/,-10.9%
CC(C)N=C1NN=C(c2ccc(Cl)c(Cl)c2)CS1,?,/,?,4.1%,-12.0%,?
CC(=O)O[C@]12CC[N@+]3(C)CCCC[C@@H]3[C-]1Nc1ccccc12,7.2%[13.5 µM],-3.7%,/,/,/,/
Cc1ccc(C)c(/C(O)=C2/C(=O)C(=O)N(CCN3CCOCC3)C2c2ccco2)c1 (stereo not drawn),10µM*,?,?,-4.6%,-13.2%[46.1 µM],-7.0%
O=C(c1cccc(S(=O)(=O)N2CCc3ccccc32)c1)N1CCN(c2ccccn2)CC1,12.6µM*,/,-9.4%,3.2%,-27.2%,-8.1%
Cc1cccc(N2CCN(Cc3cc(=O)n4ccsc4n3)CC2)c1C,9.6%,0.5%,-5.4%,-0.6%,-8.2%[46.1 µM],-4.4%
CCN(CC)S(=O)(=O)c1cccc(-c2nnc(SC(C)C#N)n2Cc2ccccc2)c1 (stereo not drawn),7.94µM*,-1.3%,-10.2%,-6.9%,-19.6%[46.1 µM],-3.2%
Cc1cc(C(=O)OCC(=O)c2cccc([N+](=O)[O-])c2)c2cccc(C)c2n1,22.4µM*,-21.0%,-15.7%,5.4%,-15.3%[46.1 µM],-27.8%
FC(F)(F)c1nc(-c2cccnc2)ncc1-c1nnnn1-c1ccccc1,5.0%,-10.6%,-1.1%,-0.9%,-15.5%[46.1 µM],-5.4%
CCN(CC)c1ccc(CN2CCC(C(=O)NCc3ccc(C)cc3)CC2)cc1,14.1µM*,/,8.4%,-8.1%[2.34 µM],2.8%,3.3%[2.34 µM]
COC(=O)/C(=C1/Oc2cc(C)oc(=O)c2S1)C(F)(F)F,-0.3%,7.94µM*,8.91µM*,?,?,-21.5%
CCOc1ccc(NC(=O)CSc2nc3ccccc3c(=O)n2CCC(=O)NC2CCCCC2)cc1,/,/,11.8%,2.3%,/,13.1%
Cc1nc(NC(=O)c2ccccc2)sc1C1(C)CC(c2c(Cl)cccc2Cl)=NO1 (stereo not drawn),/,/,?,-5.8%,-53.3%,-19.0%
CCCCOC(=O)C1=C(C)NC2(O)c3ccccc3C(=O)C12O (stereo not drawn),8.91µM*,-9.3%,10µM*,?,1.0%[46.1 µM],-11.0%
Cc1ccc(CO/N=C\Cc2snc(Sc3ncc(C(F)(F)F)cc3Cl)c2C#N)cc1,?,-23.8%,?,4.0%,10µM*,?
O=C(Cc1ccccc1)n1nc(-c2ccco2)nc1SCc1ccccc1,?,4.47µM*,-12.5%,-2.3%,-8.6%[46.1 µM],-8.4%
COc1ccccc1-c1noc(-c2ccccc2C(=O)Nc2cccnc2)n1,?,-1.2%,-19.3%,-2.7%,-1.1%[46.1 µM],-16.5%
O=C(/C=C/c1ccc(Cl)cc1Cl)n1cccn1,1.0%,-21.0%,7.94µM*,?,-1.5%[46.1 µM],-7.5%
O=C1/C(=C/c2ccc(O)cc2)SC(=S)N1CC1CCCO1 (stereo not drawn),/,/,10µM*,?,9.5%[7.67 µM],12.6µM*[quencher]
O=[N+]([O-])c1ccc(/C=N/n2c(C3CCCCC3)n[nH]c2=S)cc1,-1.8%,4.47µM*,-5.8%,2.7%,-7.0%[46.1 µM],-16.4%
CCOCc1nnc(NC(=O)c2cc(Cl)ccc2OC)s1,?,14.1µM*,-2.8%,4.0%,-12.3%[46.1 µM],-6.7%
O=C(O)C1C2C=CC(C2)C1C(=O)NC1CCS(=O)(=O)C1 (stereo not drawn),22.4µM*,-11.5%,-7.5%,2.7%,9.2%[46.1 µM],1.1%
Cc1cn2c(nc(=O)c3cccnc32)s1,?,?,6.2%,-10.5%,4.9%,2.9%
Cc1[nH]c2ccc(F)cc2c1CCN(Cc1ccncc1)C(=S)Nc1ccc(F)cc1,38.3%,/,-11.3%,-3.4%,7.94µM*,?
Cc1ccccc1-c1nc(CS(=O)(=O)CC(=O)Nc2cccc(C(F)(F)F)c2)c(C)o1,/,/,10.1%,?,/,-28.2%
SMILES,ALDH1A1 inh,HPGD block,Tau fibril ThT,Tau FP inhib,NPSR antag,Tau fluor counter
O=C(NCc1cccc(Cl)c1)c1ccco1,-2.1%,-19.4%,-2.4%,3.8%,-3.0%[46.1 µM],1.1%
O=C1OC(c2cccs2)=N/C1=C\c1ccc(-c2cccc(Cl)c2)o1,?,-8.3%,?,11.4%,?,-2.9%
CCOC(=O)c1c(CSc2ccsc2)n(C)c2cc(Br)c(O)c(CN(C)C)c12,/,/,?,5.8%,12.6µM*,-20.2%
CC(=O)OC[C@H]1O[C@@H](O/N=C(\C)CCN2CCc3nc(-c4ccccc4)c(-c4ccccc4)cc3C2)[C@H](OC(C)=O)[C@@H](OC(C)=O)[C@H]1OC(C)=O,-1.3%[13.5 µM],/,-5.1%[11.5 µM],0.0%[11.6 µM],/,-2.5%[11.6 µM]
N=c1c[n+](N2CCOCC2)[n-]o1,?,-23.8%,12.6µM*,?,15.3%,-20.2%
Cc1coc(C)c1C(=O)CC1(O)C(=O)Nc2cc(Cl)cc(Cl)c21 (stereo not drawn),3.16µM*,-4.0%,-5.7%,-0.2%,0.3%[46.1 µM],-9.5%
O=C(O)c1c(-c2c3ccc(=O)cc-3oc3cc(O)ccc23)cc2ccccc2c1-c1ccccc1,9.5%[13.5 µM],-5.7%,/,/,/,/
O=C(NNc1nc2c(F)cccc2s1)c1cc(=O)c2ccccc2o1,-3.5%,/,5.01µM*,-9.5%,17.6%,?
CN(C)c1ccc(/C=N/NC(=O)c2ccccc2)cc1,?,/,?,-9.1%,-20.0%,-16.9%
COc1cccc2cc(C(=O)NCc3ccco3)c(=Nc3ccc(C(=O)O)cc3)oc12,15.8µM*,?,?,-1.5%,?,-1.6%
Cc1ccc(S(=O)(=O)N2CCC(C(=O)C3C(=O)CC(C)(C)CC3=O)CC2)cc1,9.1%,/,-3.3%,-3.2%,-3.1%,-3.9%
COc1ccc(NC(=O)CC2C(=O)N(c3ccc(Cl)cc3)C(=S)N2CCc2ccccn2)cc1 (stereo not drawn),15.8µM*,-18.7%,2.1%,?,?,?
FC(F)(F)c1cccc(NC(=S)NNC(=S)NCc2ccccc2)c1,0.562µM*,?,-18.0%,13.7%,-16.2%[46.1 µM],?
CCCc1[nH][nH]c(=O)c1C(c1ccc(Br)cc1)C(C#N)C#N (stereo not drawn),?,20µM*,?,3.0%,-27.7%[46.1 µM],-17.8%
CCOCCCNCC(=O)Nc1ccc(S(=O)(=O)NC(C)CC)cc1 (stereo not drawn),?,/,11.0%,8.5%,15.7%,9.3%
COc1ccc(OC)c(CC(NC(C)=O)C(=O)NC2CCN(c3nnnn3-c3ccccc3)CC2)c1 (stereo not drawn),/,/,-5.7%,-5.7%,4.4%,-8.0%
O=S(=O)(c1ccccc1)N1CCC[C@@]2(CCN(Cc3cc(C(F)(F)F)cc(C(F)(F)F)c3)C2)C1,-11.7%,-8.0%,/,/,/,/
NCCOc1ccccn1,4.6%[13.5 µM],-14.5%,/,/,/,/
Cc1ccc(NC(=O)/C(C#N)=C(\N)C(Cl)(Cl)Cl)nc1,?,/,25.1µM*,?,-8.3%,-22.1%
COc1cccc2cc(C(=O)C3=C(O)C(=O)N(CCN4CCOCC4)C3c3cccs3)oc12 (stereo not drawn),25.1µM*,-11.4%,?,6.4%,-4.0%[46.1 µM],-8.8%
